Measurements from PubChem BioAssay AID1159580 (chemical genetic matrix, 2015).
Among all 5,500 compounds or so, about 2,000 (36%) were called active. Not shown: some 18% with an inconclusive outcome. Cut-off read from the data, not from the text of the source: active = normalized growth mostly below about 0.91 (no sharp cut-off); inconclusive = no clear call, values can overlap the other calls; inactive = mostly above about 0.92. The list shows a part of the results.

Experiment: chemical genetic growth profiling, strain panel (AID 1159580);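 note: tested at 20 µM; growth read once vehicle control cultures reached saturation at 30 °C; 1 = growth at the plate median or of vehicle wells; lower values mean less growth of the strain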
Conditions: growth OD

Measured: normalized growth

C=C/C(C)=C\CC1C(C)(O)CCC2C(C)(C)CCCC21C (stereo unspecified)
active: S. cerevisiae deletion strains, locus YKL085W, strain MDH1, stronger effect = lower value 0.0898 | S. cerevisiae deletion strains, locus YKL190W, strain CNB1, stronger effect = lower value 0.0889 | S. cerevisiae deletion strains, locus YKR001C, strain vps1, stronger effect = lower value 0.0677 | S. cerevisiae deletion strains, locus YLR039C, strain RIC1, stronger effect = lower value 0.111 | S. cerevisiae deletion strains, locus YLR058C, strain SHM2, stronger effect = lower value 0.0878 | S. cerevisiae deletion strains, locus YLR102C, strain apc9, stronger effect = lower value 0.186 | S. cerevisiae deletion strains, locus YLR262C, strain YPT6, stronger effect = lower value 0.121 | S. cerevisiae deletion strains, locus YLR268W, strain sec22, stronger effect = lower value 0.0849 | S. cerevisiae deletion strains, locus YLR330W, strain CHS5, stronger effect = lower value 0.057 | S. cerevisiae deletion strains, locus YLR342W, strain FKS1 (second series), stronger effect = lower value 0.0927 | S. cerevisiae deletion strains, locus YLR371W, strain rom2, stronger effect = lower value 0.0695 | S. cerevisiae deletion strains, locus YLR418C, strain cdc73, stronger effect = lower value 0.107 | S. cerevisiae deletion strains, locus YML016C, strain PPZ1, stronger effect = lower value 0.0581 | S. cerevisiae deletion strains, locus YML032C, strain rad52, stronger effect = lower value 0.621 | S. cerevisiae deletion strains, locus YML124C, strain tub3, stronger effect = lower value 0.184 | S. cerevisiae deletion strains, locus YMR078C, strain ctf18, stronger effect = lower value 0.0993 | S. cerevisiae deletion strains, locus YMR223W, strain ubp8, stronger effect = lower value 0.0709 | S. cerevisiae deletion strains, locus YMR263W, strain SAP30, stronger effect = lower value 0.153 | S. cerevisiae deletion strains, locus YMR307W, strain GAS1, stronger effect = lower value 0.127 | S. cerevisiae deletion strains, locus YNL067W, strain RPL9B, stronger effect = lower value 0.421 | S. cerevisiae deletion strains, locus YNL128W, strain TEP1, stronger effect = lower value 0.0735 | S. cerevisiae deletion strains, locus YNL153C, strain GIM3, stronger effect = lower value 0.215 | S. cerevisiae deletion strains, locus YNL233W, strain BNI4, stronger effect = lower value 0.0602 | S. cerevisiae deletion strains, locus YNL250W, strain rad50, stronger effect = lower value 0.894 | S. cerevisiae deletion strains, locus YNL271C, strain bni1, stronger effect = lower value 0.336 | S. cerevisiae deletion strains, locus YNL298W, strain CLA4, stronger effect = lower value 0.611 | S. cerevisiae deletion strains, locus YNL307C, strain MCK1, stronger effect = lower value 0.072 | S. cerevisiae deletion strains, locus YNL322C, strain KRE1, stronger effect = lower value 0.169 | S. cerevisiae deletion strains, locus YNR052C, strain pop2, stronger effect = lower value 0.527 | S. cerevisiae deletion strains, locus YOL006C, strain TOP1, stronger effect = lower value 0.128 | S. cerevisiae deletion strains, locus YOL147C, strain pex11, stronger effect = lower value 0.152 | S. cerevisiae deletion strains, locus YOR061W, strain CKA2, stronger effect = lower value 0.05 | S. cerevisiae deletion strains, locus YOR069W, strain VPS5, stronger effect = lower value 0.078 | S. cerevisiae deletion strains, locus YOR136W, strain idh2, stronger effect = lower value 0.101 | S. cerevisiae deletion strains, locus YOR144C, strain elg1, stronger effect = lower value 0.423 | S. cerevisiae deletion strains, locus YOR184W, strain ser1, stronger effect = lower value 0.0788 | S. cerevisiae deletion strains, locus YOR316C, strain cot1, stronger effect = lower value 0.113 | S. cerevisiae deletion strains, locus YPL055C, strain LGE1, stronger effect = lower value 0.201 | S. cerevisiae deletion strains, locus YPL241C, strain CIN2, stronger effect = lower value 0.358 | S. cerevisiae deletion strains, locus YPR119W, strain clb2, stronger effect = lower value 0.079 | S. cerevisiae deletion strains, locus YPR163C, strain tif3, stronger effect = lower value 0.0854 | S. cerevisiae deletion strains, locus YPR167C, strain met16, stronger effect = lower value 0.067 | S. cerevisiae deletion strains, strain wtn01, stronger effect = lower value 0.0803 | S. cerevisiae strains, strain wild type, stronger effect = lower value 0.125
inactive: S. cerevisiae deletion strains, locus YOL012C, strain htz1 0.258 | S. cerevisiae deletion strains, locus YPR141C, strain kar3, stronger effect = lower value 0.958
